Assay [1] is described as follows: Viability qHTS for spleen associated tyrosine kinase inhibitor (SYKi) naive MV4-11 cells (AID 1963823). Also: nearly all actives have a fitted effect of over 40% in size. The method in brief:
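Viability of MV4-11 AML cells lacking prior SYK inhibitor exposure is scored by CellTiter-Glo luminescence following 72 hr compound incubation at 37 C, 5% CO2, seeded at 500 cells per well.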

A short description of assay [2]: Viability qHTS for spleen associated tyrosine kinase inhibitor (SYKi) drug resistant MV4-11 cells (AID 1963824). Also: nearly all actives have a fitted effect of over 35% in size. The method in brief: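 SYK-inhibitor-resistant MV4-11 AML cells were seeded at 500 per well onto compound and cultured 72 hours (37 °C, 5% CO2). CellTiter-Glo was then added, and after 10 min at room temperature, luminescence gave viability.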

SMILES strings stand for the structures. Inconclusive results are not listed. The source made the active and inactive calls. Calls follow the shape of the dose curve; as a rule, active = well fitted cell-killing curve with a large enough effect; inconclusive = small, poorly fitted or top-dose-only effect, or effect the other way; inactive = no such curve, though single readings can be large or run the other way.
Potency is read from the fitted curve at half-maximal effect.

In the case of `CCNC(=O)[C@@H]1CCCN1C(=O)[C@H](CCCN=C(N)N)NC(=O)[C@H](CC(C)C)NC(=O)[C@@H](CC(C)C)NC(=O)[C@H](Cc1ccc(O)cc1)NC(=O)[C@H](CO)NC(=O)[C@H](Cc1c[nH]c2ccccc12)NC(=O)[C@H](Cc1cnc[nH]1)NC(=O)[C@@H]1CCC(=O)N1`, in assay [1], the Potency result was “inactive”. In assay [2], the Potency is 7.09 µM (active).

Regarding `O=C(CC(c1ccccc1)c1ccccc1)N1CCN(C(c2ccccc2)c2ccccc2)CC1`, the figures for the Potency in assay [1] and in assay [2] were 13 µM (active) and 10.3 µM (active), respectively.

Regarding `COc1ccc(/C=C/C(=O)O[C@@H]2[C@@H](O)[C@H](C)O[C@@H](O[C@H]3[C@@H]4C=CO[C@@H](O[C@H]5O[C@@H](CO)[C@H](O)[C@@H](O)[C@@H]5O)[C@@H]4[C@@]4(CO)O[C@@H]34)[C@@H]2OC(C)=O)cc1`, the Potency result in assay [1] and in assay [2] was “inactive” each time.

Consider `Fc1ccc(N2CCCCC2)c(NC(=S)c2ccncc2)c1`, for which the Potency is 11.6 µM (active) in assay [1] and 9.2 µM (active) in assay [2].

With `C=C[C@H]1[C@H](O[C@@H]2O[C@H](CO[C@@H]3OC[C@](O)(CO)[C@H]3O)[C@@H](O)[C@H](O)[C@H]2O)OC=C2C(=O)OCC[C@H]21`, the Potency entry in assay [1] and in assay [2] was “inactive” in each case.

As to `C[C@]1(CO)CCC[C@]2(C)C3=C(CCC12)COC3` (stereo not given in full), the Potency entry in assay [1] and in assay [2] was “inactive” throughout.

In the case of `C=CC(C)(O)CC/C=C(\C)COC1O[C@H](CO)[C@@H](O)[C@H](O)[C@H]1O` (stereo not given in full), the Potency result in assay [1] and in assay [2] was “inactive” in each case.

Consider `CC1(C)CC[C@]2(C(=O)O[C@@H]3O[C@H](CO)[C@@H](O)[C@H](O)[C@H]3O)CC[C@]3(C)C(=CCC4[C@@]5(C)C[C@@H](O)[C@H](O)[C@](C)(C(=O)O)C5CC[C@]43C)C2C1O` (stereo not given in full), for which the Potency entry in assay [1] and in assay [2] was “inactive” each time.

Take `COc1cc(OC)c(C(=O)/C=C/c2ccccc2)c2c1C=CC(C)(C)O2`: the Potency in assay [1] is 10.3 µM (active); in assay [2] it was 5.17 µM (active).

For the compound `C=C[C@H]1C(O[C@@H]2O[C@H](CO)[C@@H](O)[C@H](O)[C@H]2O)OC=C2C(=O)N3CCc4c([nH]c5ccccc45)[C@H]3C[C@H]21` (stereo not given in full), the Potency entry in assay [1] and in assay [2] was “inactive” each time.

Turning to `CC(CCc1ccccn1)(CCc1ccccn1)C(=O)c1ccccc1`, the Potency result in assay [1] and in assay [2] was “inactive” throughout.

For the compound `COC(=O)c1sccc1S(=O)(=O)Nc1ccc(Nc2ccccc2)cc1OC`, the Potency is 5.17 µM (active) in assay [1] and 3.26 µM (active) in assay [2].

Consider `CC1(C)CC[C@]2(C(=O)O)CC[C@]3(C)C(=CCC4[C@@]5(C)C[C@@H](O)[C@H](O)C(C)(C)C5CC[C@]43C)[C@@H]2[C@@H]1O` (stereo not given in full), for which the Potency entry in assay [1] and in assay [2] was “inactive” in each case.

As for `CC1OC(=O)C[C@@H]2C(C(=O)O)=CO[C@@H](O[C@H]3O[C@H](CO)[C@@H](O)[C@H](O)[C@H]3O)[C@H]12` (stereo not given in full), the Potency entry in assay [1] and in assay [2] was “inactive” each time.

Regarding `CC1(C(=O)O)CCCC2(C)C1CCC13CC(CCC21)C1(CO)OC31` (stereo not given), the Potency result in assay [1] and in assay [2] was “inactive” in each case.

For the compound `Nc1cc(C(F)(F)F)ccc1S`, the Potency in assay [1] was 21.1 µM (active); in assay [2], 23.7 µM (active).

In the case of `C[C@H]1[C@H](C)CC[C@]2(C(=O)O)CC[C@]3(C)C(=CCC4[C@@]5(C)C[C@@H](O)[C@H](O)C(C)(C)C5CC[C@]43C)[C@H]12` (stereo not given in full), the Potency result in assay [1] and in assay [2] was “inactive” in each case.

Take `O=C(/C=C/c1ccc(O)cc1)O[C@H]1[C@H](OC2CCCCC2O)O[C@H](CO)[C@@H](O)[C@@H]1O` (stereo not given in full): the Potency entry in assay [1] and in assay [2] was “inactive” each time.

As for `CS(=O)(=O)c1ccccc1N1CCN(c2nc3c(c(=O)[nH]2)CSCC3)CC1`, the Potency result in assay [1] and in assay [2] was “inactive” each time.

For the compound `CNC(=O)c1cc(Oc2ccc(NC(=O)c3cccc(C(F)(F)F)c3)cc2)ccn1`, the Potency in assay [1] and in assay [2] was 11.6 µM (active) each time.

Consider `CC(CCC1(O)OC2CC3C4CC=C5CC(O[C@@H]6O[C@H](CO)[C@@H](O[C@@H]7O[C@@H](C)[C@H](O)[C@@H](O)[C@H]7O)[C@H](O)[C@H]6O[C@@H]6O[C@@H](C)[C@H](O)[C@@H](O)[C@H]6O)CCC5(C)C4CCC3(C)C2C1C)CO[C@@H]1O[C@H](CO)[C@@H](O)[C@H](O)[C@H]1O` (stereo not given in full), for which the Potency in assay [1] and in assay [2] was 3.48 µM (active) each time.

As to `CC/C=C\[C@H](O)[C@H](O)C1=C(C)C(=O)[C@]2(O1)C(=O)N[C@@](OC)(C(=O)c1ccccc1)[C@@H]2O`, the Potency entry in assay [1] and in assay [2] was “inactive” in each case.

In the case of `CS(=O)(=O)N(CC(=O)NCC1CC1)c1cc(C(F)(F)F)ccc1Cl`, the Potency result in assay [1] and in assay [2] was “inactive” each time.

Take `NC(=O)c1cccc2[nH]c(-c3ccc(C4CCCN4)cc3F)nc12` (stereo not given): the values for the Potency in assay [1] and in assay [2] were 13 µM (active) and 16.4 µM (active), respectively.

Regarding `COC(=O)c1c(C)cc(OC(=O)c2c(C)cc(OC)cc2OC)cc1O[C@@H]1O[C@H](CO)[C@@H](O)[C@H](O)[C@H]1O`, the Potency result in assay [1] and in assay [2] was “inactive” throughout.

For the origin of these results see PubChem BioAssay (NCATS).
